An excerpt weighted towards active compounds, which were near 17% of everything screened.
ClpP mod: qHTS Assay for Activators of ClpP; ATP-dependent Clp protease proteolytic subunit (Bacillus subtilis (strain 168)), P80244; purified B. subtilis ClpP, FRET peptide cleavage, 20 min; Potency, µM (highest dose often 57.5 µM), without a hit: at the top dose activity change, negative = active; hit rate 1.9% among 340,000; AID 651965, 2013; active means well fitted falling curve with a large enough effect; inconclusive means small, poorly fitted or top-dose-only effect; inactive means no such curve, though single readings can be large or run the other way; further: the source files actives as falling curves though it sought activators and does not explain the sign; nearly all actives have a fitted effect of over 65% in size
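ClpP 10 microg/mL final, pH 8 Tris/KCl buffer with BSA, glycerol, Tween-20; compound pinned in; FRET-FV substrate; RT 20 min; Ex320/Em430; ΔFRET vs ADEP 5.8 microM, DMSO, no enzyme.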
DT40 TDP1 CPT: growth inhibition of DT40 Tdp1-/-;hTDP1 cells with camptothecin (screen for TDP1 inhibitors). chicken DT40 Tdp1-/-;hTDP1 cells + 20 nM CPT, ATP luminescence, 48 h. Potency, µM (top dose mostly 46.2 µM), for the others: at the highest dose activity change, negative = growth inhibition, actives largely listed as inhibitors. hit rate 12% among 420,000. AID 686979; further: on the % scale 0 is the no-effect control and ±100 the full control effect; nearly all actives have a fitted effect of over 55% in size
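Chicken DT40 Tdp1-/- cells complemented with human TDP1, 400 cells/well, exposed to compounds plus 20 nM camptothecin for at least 48 h at 37 C; viability read as ATP content by CellTiter-Glo luminescence.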
DT40 TDP1 no CPT: qHTS for Inhibitors of human tyrosyl-DNA phosphodiesterase 1 (TDP1): qHTS in cells in absence of CPT | DT40 Tdp1-/- hTDP1 cells, no CPT, ATP luminescence, 48 h | Potency, µM (series often up to 46.2 µM), inactives show top-dose activity change, negative = growth inhibition, hits mostly inhibitors | hit rate 15% among 420,000 | AID 686978, 2013; further: on the % scale 0 is the no-effect control and ±100 the full control effect; nearly all actives have a fitted effect of over 55% in size
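Chicken DT40 Tdp1-/- cells complemented with human TDP1, screened without camptothecin (DMSO vehicle only), 400 cells/well. Compounds pin-transferred, cells incubated at 37 °C for at least 48 hr. Growth read as ATP-dependent luminescence (CellTiter-Glo, 30 min at RT).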
TDP1 block: inhibitors of human tyrosyl-DNA phosphodiesterase TDP1; Q9NUW8; recombinant TDP1, AlphaScreen DNA substrate cleavage; Potency, µM (doses to about 130 µM), for inactives: at the top dose activity change, negative = inhibition, hits mostly inhibitors; hit rate 0.28% among 350,000; further: on the % scale 0 is the no-effect control and ±100 the full control effect; nearly all actives have a fitted effect of over 40% in size
Target sequence (Q9NUW8 whole entry, looked up): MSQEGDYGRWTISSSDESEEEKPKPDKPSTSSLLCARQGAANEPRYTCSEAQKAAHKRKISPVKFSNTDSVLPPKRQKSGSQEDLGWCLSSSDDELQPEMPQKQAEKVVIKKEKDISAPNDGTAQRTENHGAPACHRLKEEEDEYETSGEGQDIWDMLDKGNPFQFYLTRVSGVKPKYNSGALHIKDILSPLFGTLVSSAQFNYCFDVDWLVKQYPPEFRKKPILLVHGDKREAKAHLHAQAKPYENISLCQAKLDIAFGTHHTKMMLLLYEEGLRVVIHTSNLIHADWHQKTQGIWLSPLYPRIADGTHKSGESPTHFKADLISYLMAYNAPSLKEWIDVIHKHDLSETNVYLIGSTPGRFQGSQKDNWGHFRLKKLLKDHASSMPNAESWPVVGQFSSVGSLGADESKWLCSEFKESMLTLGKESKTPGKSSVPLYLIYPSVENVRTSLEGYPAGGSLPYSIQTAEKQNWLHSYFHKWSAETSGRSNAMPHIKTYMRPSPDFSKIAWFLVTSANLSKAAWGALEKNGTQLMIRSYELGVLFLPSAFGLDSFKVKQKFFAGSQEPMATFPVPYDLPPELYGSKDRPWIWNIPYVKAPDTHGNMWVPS
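Signal: AlphaScreen proximity between streptavidin donor and anti-FITC acceptor beads on intact substrate. Reaction: Tdp1 1 nM, substrate 15 nM final, 5 min RT after 15 min compound preincubation.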
* hit, by the source's call; ? = inconclusive; · = no result given; [ ] = remark or other dose. Unless noted, the call rests on the fitted dose curve; in most records, active means well fitted curve in the direction sought with a large enough effect; inconclusive means small, poorly fitted or top-dose-only effect, or another doubt; inactive means no such curve, though single readings can be large; an effect the other way counts as inactive or inconclusive. Potency means the concentration at half of the fitted maximal effect.

SMILES | ClpP mod | DT40 TDP1 CPT | DT40 TDP1 no CPT | TDP1 block
Cc1ccc(S(=O)(=O)N2CCCCC2)cc1NC(=O)c1ccc(Br)o1 | 3.6% | 3.0% | -10.9% | 1.1%
CS(=O)(=O)c1cccc(C(=O)OCC(=O)Nc2ccc3c(c2)OCO3)c1 | -0.7% | -0.8% | -9.8% | 1.3%
Cc1c(C(=O)Nc2ccc(F)cc2F)nnn1-c1ccccc1Br | -2.3% | 10.3µM* | 13µM* | 8.6%
Cc1ccc(-n2c(N)c(C(N)=O)sc2=S)c(C)c1 | 1.1% | ? | 25.9µM* | -3.1%
C[C@H](c1ccccc1)N1C[C@H](COCc2ccccc2)Oc2cc(N3CCC[C@H]3C(N)=O)ccc2S1(=O)=O | -8.2% | ? | 16.4µM* | ·
Cc1ccc(S(=O)(=O)Nc2nc3ccccc3nc2NCc2ccco2)cc1 | ? | ? | ? | -1.1%
Cc1ccc(CN(C(=O)COc2ccc(C(C)C)cc2)C2CCS(=O)(=O)C2)o1 (centres undefined) | -2.9% | 14.6µM* | 18.4µM* | 8.6%
Cc1ccc(OCCN2C(=O)c3ccccc3C2=O)cc1 | 2.0% | 9.6% | 3.5% | -5.9%
CC(=O)n1c2ccccc2c2ccccc21 | 0.9% | 14.3% | -19.8% | -10.5%
NNC(=O)c1[nH]c2ccc(Br)cc2c1-c1ccccc1 | -2.4% | ? | 23.1µM* | 0.0%
CCOC(=O)c1c(-c2ccccc2)nc2ccc(Cl)cn12 | 8.0% | ? | 16.4µM* | -4.0%
Nc1nc(SCC(=O)O)c2[nH]cnc2n1 | -10.5% | -1.1% | 6.5% | 2.7%
CC(C)NC(=O)C(c1ccc(F)cc1)N(C(=O)CCC(=O)Nc1ccccn1)c1cccc(F)c1 (centres undefined) | · | ? | -12.4% | 6.3%
CC(C)(C)c1ccc(S(=O)(=O)N2CCC(Oc3ccc(-n4cnnn4)cc3)CC2)cc1 | 0.1% | ? | 10.3µM* | 4.7%
Cc1ccc(Cn2c(=O)c3ccccc3n3c(-c4ccccc4)nnc23)cc1 | -3.0% | ? | ? | 8.6%
CCCC(=O)Nc1ccc2nn(-c3ccc(CC)cc3)nc2c1 | 4.2% | ? | ? | ·
COCCCN1C(=O)C(CC(=O)NCCN2CCOCC2)CC(C(=O)N2CCCCCC2)=C1C (centres undefined) | -0.7% | -12.2% | -11.2% | ·
COc1ccc(CNS(=O)(=O)NCc2ccc(C)cc2)cc1 | · | 17.2% | 1.8% | -2.7%
O=C1COc2ccc(N3C(=O)c4ccccc4C3=O)cc2N1 | · | · | · | -0.6%
COc1ccc(-c2noc(CC(=O)N(C)c3cccc(C)c3)n2)cc1 | -0.3% | ? | ? | 0.0%
c1ccc(-c2ccc(N3CCCC4(CCNCC4)C3)cc2)cc1 | · | 5.8µM* | 2.59µM* | ·
C=CCN(c1ccccc1OC)S(=O)(=O)c1cccc(C(=O)NCc2ccco2)c1 | · | -0.1% | 17.1% | 1.1%
COc1ccccc1CNC(=O)Cn1c(=O)ccc2cc(S(=O)(=O)N3CCC(C)CC3)ccc21 | -13.0% | 23.1µM* | ? | 2.2%
Cc1noc(C)c1-c1ccc2ncnc(NCc3cccc(-c4ccccc4)c3)c2c1 | · | · | · | 9.7%
Cc1ccccc1CN1CCN(c2nc3ccccc3s2)CC1 | -5.5% | 18.4µM* | -15.2% | ·
SMILES | ClpP mod | DT40 TDP1 CPT | DT40 TDP1 no CPT | TDP1 block
COc1ccc2c(c1)OCC(Cc1ccc(OC)c(OC(C)=O)c1)C2=O (centres undefined) | · | 0.651µM* | 0.651µM* | -4.5%[56.1 µM]
Cc1ccc(CN(C(=O)COc2cccc([N+](=O)[O-])c2)c2ccccn2)cc1 | -2.2% | ? | 20.6µM* | 4.7%
CCCC(=O)N1c2ccccc2-c2nnc(SC)nc2OC1c1sccc1C (centres undefined) | -6.2% | ? | ? | ·
CCN(CC(=O)Nc1ccc(NC(C)=O)cc1)C(=O)c1cc(-c2ccccc2Cl)nc2ccccc12 | -0.6% | ? | 14.6µM* | ·
CCSc1ncc(Cl)c(C(=O)Nc2ccccc2F)n1 | 0.1% | -0.4% | -15.1% | 3.6%
CC1Cc2nc(SCC(=O)N3CCN(c4ccccc4)CC3)n(CCc3ccccc3)c(=O)c2S1 (centres undefined) | -1.9% | 18.4µM* | 13µM* | 7.6%
COc1ccc(NS(=O)(=O)c2cc([N+](=O)[O-])ccc2N/N=C/c2c(C)[nH]c3ccccc23)cc1 | -0.1% | ? | 23.1µM* | ·
Cc1ccc(S(=O)(=O)c2c(C)cc(C)nc2N2CCOCC2)cc1 | · | 6.3% | -16.1% | 5.9%
C/C(=N\NC(=O)CCC(=O)Nc1ccccc1)c1cccs1 | 1.2% | ? | -26.9% | -2.6%
COc1ccccc1CC(=O)NC1CC1 | -0.2% | 0.6% | -4.8% | 3.7%
COc1cccc(N2CCN(C(=O)CCn3nc(C)c(S(=O)(=O)N4CCCC4)c3C)CC2)c1 | -0.1% | ? | 14.6µM* | ·
O=C(N/N=C/c1ccc([N+](=O)[O-])o1)c1cn(-c2ccccc2)nc1-c1ccccc1 | · | ? | 6.51µM* | 2.3%
Clc1ccc(-c2nc3ccc(Cl)cn3c2Cc2ccsc2)cc1 | -7.3% | -26.7% | ? | ·
Cc1ccc(NC(=O)c2ccc3c(c2)OCO3)cc1S(=O)(=O)N1CCOCC1 | -3.1% | ? | ? | 0.0%[56.1 µM]
CCOC(=O)c1cc(C)n(CC2CCC(C(=O)Nc3cccc(Cl)c3)CC2)c1C (centres undefined) | -0.4% | ? | 16.4µM* | 4.7%
CC(=O)CC1OC(=O)C(Br)=C1NCc1ccccc1 (centres undefined) | 2.2% | 0.92µM* | 1.46µM* | 0.0%
Cc1ccccc1NC(=O)CSCc1cc(=O)n2ccsc2n1 | -0.6% | 3.0% | 13.0% | 0.5%
Cn1cc(Br)c(C(=O)N/N=C/c2cccc(OC3CSC3)c2)n1 | -2.0% | 3.6% | ? | 0.0%
Cc1ccc2c(c1)c1c(c(=O)n(-c3ccccc3C)c(=O)n1CC(=O)c1ccc(Cl)cc1)n2C | -4.6% | ? | ? | 5.6%
COc1cc(/C=C/C(=O)c2cccc([N+](=O)[O-])c2)cc(OC)c1OC | -0.3% | 5.8µM* | 5.17µM* | 10.8%
O=C(O)c1ccc(S(=O)(=O)NCC2CCCO2)cc1 (centres undefined) | 0.4% | 17.1% | 7.0% | ·
Cc1cccc2c1-c1sc(C(=O)N(C)c3cccc(C(F)(F)F)c3)cc1CO2 | -7.7% | ? | 23.1µM* | -2.9%
Cc1ccc2cc(C(c3nnnn3C3CCCC3)N3CCN(c4ccc(F)cc4)CC3)c(=O)[nH]c2c1 (centres undefined) | -11.8% | ? | ? | 3.3%
Cc1ccc(C(=O)N2CCCCC2)cc1S(=O)(=O)N1CCOCC1 | 2.4% | -5.0% | 1.7% | 1.8%

Screening data: PubChem BioAssay, National Center for Advancing Translational Sciences (NCATS)
